# Results: PubChem BioAssay (Tox21)
# Records with an inconclusive call do not appear. Where a call stands in place of a potency, no number is given. Activity calls are given as the source filed them. Unless noted, calls come from the whole dose curve; as a rule, active = well fitted curve in the direction sought with a large enough effect in the repeat runs; inconclusive = weak or mixed curves; inactive = no such curve, though single readings can be large; an effect the other way counts as inactive or inconclusive.
# How the values were obtained:
# [1] = qHTS assay to identify small molecule agonists of the NFkB signaling pathway (AID 1159509; active = well fitted curve in the direction sought with a large enough effect in the signal ratio in the repeat runs, not every such curve was filed as active; the % refers to the signal ratio)
# In short: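 Agonist activity was read as beta-lactamase-driven FRET change (460 and 530 nm emission, 405 nm excitation) following 1.5 hr substrate loading at room temperature. Beforehand, ME-180 NFkB-bla reporter cells were treated with compounds for 5 hr at 37 C.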
# [2] = qHTS assay to identify small molecule agonists of the endoplasmic reticulum stress response signaling pathway (AID 1159516; active = well fitted activation curve with a large enough effect in the signal ratio in the repeat runs, not every such curve was filed as active; the % refers to the signal ratio)
# In short: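 Cells are seeded at 1,500 per well and incubated overnight. Compounds in DMSO are added for 5 hr at 37 C, then beta-lactamase FRET substrate for 2 hr at room temperature, and fluorescence at 460 and 530 nm is measured.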
# [3] = qHTS assay to identify small molecule agonists of the endoplasmic reticulum stress response signaling pathway - cell viability counter screen (AID 1159517; calls by dose curve;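 note: HeLa cells carrying an ER stress response element beta-lactamase reporter; nearly all actives have a fitted effect of over 50% in size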)
# In short: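 In parallel with the ESRE reporter read, cytotoxicity was scored by CellTiter-Glo luminescence (30 min, room temperature) on HeLa ESRE-bla cells dosed for 5 hr.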
# [4] = qHTS assay to identify small molecule antagonists of the retinoid-related orphan receptor gamma (ROR-gamma) signaling pathway - cell viability counter screen (AID 1159520); note: nearly all actives have a fitted effect of over 50% in size
# In short: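 Tet-on ROR gamma CHO cells were given compounds for 2 hr, then doxycycline hyclate at 1 uM final, and incubated 16 hr at 37 C. Viability was measured as ATP content by CellTiter-Glo luminescence.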
# [5] = molecular target: Nuclear receptor ROR-gamma (Homo sapiens) (UniProt P51449); test: qHTS assay to identify small molecule antagonists of the retinoid-related orphan receptor gamma (ROR-gamma) signaling pathway (AID 1159521; note: nearly all actives have a fitted effect of over 50% in size; note: potency is the fitted concentration of half-maximal effect)
# In short: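 Luminescence readout (ONE-Glo, 30 min RT) after 16 h doxycycline induction; loss of signal scored as antagonism. CHO cells with TET-inducible RORγ and RORE-LUC reporter; compounds added 2 h before 1 uM final doxycycline.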
# [6] = qHTS assay to identify small molecule agonists of the AP-1 signaling pathway - cell viability counter screen (AID 1159525; calls by dose curve; note: nearly all actives have a fitted effect of over 55% in size)
# In short: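 Same-well cytotoxicity counter screen of the Tox21 10K library in ME-180 cells. The readout is ATP-dependent luminescence after 5 h compound treatment. Data are normalised to DMSO and tetra n-octyl ammonium bromide controls.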
# [7] = qHTS assay to identify small molecule agonists of the AP-1 signaling pathway (AID 1159526; calls by dose curve; note: potency is the fitted concentration of half-maximal effect)
# [8] = qHTS assay to identify small molecule agonists of the RXR signaling pathway - cell viability counter screen (AID 1159529); note: nearly all actives have a fitted effect of over 50% in size; note: potency is the fitted concentration of half-maximal effect
# In short: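 Luminescence from CellTiter-Glo (30 min, RT) measured viability in the same wells as the beta-lactamase reporter readout. Cells: GeneBLAzer RXR-alpha HEK 293T, 2% charcoal-stripped FBS. Compound exposure 16 hr, 37 C.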
# [9] = qHTS assay to identify small molecule antagonists of the retinoid acid receptor (RAR) signaling pathway - cell viability counter screen (AID 1159551); note: nearly all actives have a fitted effect of over 35% in size
# In short: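 Cells (C3RL4) are plated, incubated overnight, dosed with compound in DMSO, then given retinol at 1 uM final. After 6 h at 37 C, CellTiter-Glo is added and luminescence read following 30 min at room temperature.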
# [10] = qHTS assay to identify small molecule agonists of the vitamin D receptor (VDR) signaling pathway - cell viability counter screen (AID 743224); note: nearly all actives have a fitted effect of over 50% in size
# In short: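 Cells: VDR-bla, 2,000/well, settled 4 h. Treatment: compounds in DMSO, 16 h, 37C/5% CO2. Readout: CellTiter-Glo luminescence after 30 min RT.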
# [11] = qHTS assay to identify small molecule antagonists of the vitamin D receptor (VDR) signaling pathway - cell viability counter screen (AID 743225); note: nearly all actives have a fitted effect of over 50% in size
# In short: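 Viability counter screen run in the same wells as the beta-lactamase reporter assay: HEK 293T VDR-UAS-bla cells, 16 h compound exposure at 37C with 3 nM (final) 1-alpha,25-dihydroxyvitamin D3. CellTiter-Glo luminescence, 30 min, room temperature.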
# [12] = molecular target: Retinoic acid receptor RXR-alpha (Homo sapiens) (UniProt P19793); test: qHTS assay to identify small molecule agonists of the RXR signaling pathway (AID 1159527; calls by dose curve; note: nearly all actives have a fitted effect of over 35% in size)
# In short: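 Agonist mode; 9-cis retinoic acid positive control. HEK 293T UAS-bla reporter cells, 2% charcoal-stripped FBS, 16 hr compound exposure at 37 C/5% CO2. LiveBLAzer B/G FRET substrate 2 hr RT; ex 405, em 460/530 nm.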
# [13] = qHTS assay to identify small molecule antagonists of the retinoic acid receptor (RAR) signaling pathway (AID 1159552; note: nearly all actives have a fitted effect of over 50% in size)
# In short: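 Luminescence from a RARE luciferase reporter in C3RL4 cells served as read-out. Cells received compounds together with 1 uM final retinol and incubated 6 hr at 37 C before detection reagent was added for 30 min at room temperature.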
# [14] = qHTS assay to identify small molecule agonists of the retinoic acid receptor (RAR) signaling pathway (AID 1159553); details: C3RL4 RARE luciferase reporter, agonist, 6 h; activation: at 73.3 µM (top of the series)
# In short: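 Seed C3RL4 reporter cells at 1,000 per well and incubate overnight at 37 C. Add compounds in DMSO, incubate 6 hr. Add luciferase reagent, wait 30 min at room temperature, read luminescence.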
# [15] = qHTS assay to identify small molecule agonists of the NFkB signaling pathway - cell viability counter screen (AID 1159515; calls by dose curve; note: nearly all actives have a fitted effect of over 55% in size)
# In short: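 Cells are seeded (2,000 NFkB-bla ME-180 per well), rested overnight, and dosed with DMSO-dissolved compounds for 5 hr at 37 C. Viability is then read by CellTiter-Glo luminescence after 30 min at room temperature.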
# Chain of Retinoic acid receptor RXR-alpha (Homo sapiens) (P19793 whole entry, looked up): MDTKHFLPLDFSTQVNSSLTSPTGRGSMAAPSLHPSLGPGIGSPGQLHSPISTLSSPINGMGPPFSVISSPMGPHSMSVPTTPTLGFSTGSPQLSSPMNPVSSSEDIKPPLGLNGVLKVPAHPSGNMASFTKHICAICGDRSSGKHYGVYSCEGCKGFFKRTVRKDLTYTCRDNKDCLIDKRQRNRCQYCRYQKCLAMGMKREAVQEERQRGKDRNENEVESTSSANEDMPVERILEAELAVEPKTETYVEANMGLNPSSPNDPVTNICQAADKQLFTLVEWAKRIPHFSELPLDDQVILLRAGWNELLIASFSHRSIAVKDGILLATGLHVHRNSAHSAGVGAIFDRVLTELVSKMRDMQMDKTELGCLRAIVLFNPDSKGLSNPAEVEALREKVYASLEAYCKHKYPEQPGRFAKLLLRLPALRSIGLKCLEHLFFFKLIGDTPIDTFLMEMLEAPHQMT
SMILES,Potency [1],Potency [2],Potency [3],Potency [4],Potency [5],Potency [6],Potency [7],Potency [8],Potency [9],Potency [10],Potency [11],Potency [12],Potency [13],Potency [14],Potency [15]
CN1CCCC(n2nc(Cc3ccc(Cl)cc3)c3ccccc3c2=O)CC1 (configuration not stated),inactive,inactive,inactive,inactive,inactive,inactive,12 µM (active),5.35 µM (active),inactive,,,,,,
CCC(=O)C1CC(C(C)C)CC=C1C (configuration not stated),inactive,inactive,inactive,inactive,inactive,inactive,inactive,inactive,inactive,inactive,inactive,inactive,inactive,inactive,
C=C(C)CCCC(C)CCO (configuration not stated),inactive,inactive,inactive,inactive,inactive,inactive,inactive,inactive,inactive,inactive,,inactive,inactive,inactive,
CN1C(=O)N(c2ccccc2Br)Cc2cnc(Nc3ccc4c(c3)OCC(CO)O4)nc21 (configuration not stated),inactive,,,,54.5 µM (active),inactive,,0.245 µM (active),,,,inactive,,,inactive
CN1C(=O)OC(C)(C)C1=O,inactive,inactive,inactive,inactive,inactive,,inactive,inactive,inactive,inactive,inactive,inactive,inactive,inactive,
Nc1nnc(-c2ccc([N+](=O)[O-])o2)o1,inactive,inactive,inactive,inactive,6.86 µM (active),inactive,,inactive,inactive,inactive,inactive,,inactive,inactive,
Cc1ccc(OC(=O)c2ccccc2O)cc1,inactive,inactive,inactive,inactive,inactive,inactive,inactive,inactive,inactive,,,,inactive,,
Nc1ncnc2c1ncn2[C@H]1CC[C@@H](CO)O1,inactive,inactive,inactive,inactive,inactive,inactive,inactive,inactive,inactive,inactive,,inactive,inactive,inactive,
CN1CC(=O)N2[C@H](c3ccc4c(c3)OCO4)c3[nH]c4ccccc4c3C[C@@H]2C1=O,inactive,inactive,inactive,inactive,inactive,inactive,inactive,inactive,inactive,inactive,inactive,inactive,inactive,inactive,
N#CCc1ccc(Cl)cc1Cl,inactive,inactive,inactive,inactive,inactive,inactive,inactive,inactive,inactive,inactive,inactive,inactive,inactive,,
CC(C)(O)c1ccc(CNC(=O)c2cccnc2Oc2ccc3nonc3c2)cc1,inactive,inactive,inactive,inactive,inactive,inactive,inactive,,inactive,inactive,inactive,,,,
